Here are results for 73 compounds from PubChem BioAssay AID624351 (Southern Research Specialized Biocontainment Screening …, 2012).

SMILES strings stand for the structures. Hit rate of the full screen: of about 2,400 compounds, about 1,400 (58%) were called active.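 How the source made its calls: active means inhibition of 30% or more at any tested dose; inconclusive means primary hits over the limit that were never retested; inactive means the rest.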 So high a share suggests a set chosen from earlier hits. This is one part of the list.

The test in a line: ADP Hunter readout inhibition without MgcRacGAP – biochemical, coupled enzyme counter-screen, artefact control for MgcRacGAP inhibitor project, dose response (AID 624351).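 Further: signal is the ADP detection kit reading of free GDP without any GAP enzyme.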 To be noted: fluorescence, no MgcRacGAP; series mostly up to 80 µM. A general note: Counterscreens check selectivity or assay interference.
For `COc1cc(CNCc2ccccc2C(F)(F)F)cc(OC)c1`, the IC50 entry was “inactive”. With `CC(C)N1CCN(C(=O)c2cccc(Cl)c2)CC1`, the IC50 result is “inactive”. As to `Nc1ccccc1Sc1ccc(C(=O)c2ccccc2C(=O)O)cc1[N+](=O)[O-]`, the IC50 result is “inactive”. As for `Oc1ccc(/C=N/Nc2ncc(Cl)cc2Cl)cc1`, the IC50 was 21.5 µM (active). Turning to `Cc1ccc(NC(=O)CCC(=O)N/N=C/c2ccc(O)cc2)cc1`, the IC50 was 51.5 µM (active). On to `c1cc2c(cc1NC1CCCCCC1)OCO2`, for which the IC50 is 45.1 µM (active). As for `COc1ccc(Nc2ccccc2)c(C)c1`, the figure is 37.4 µM (active); as for `Nc1ccccc1Nc1ccccc1`, 34 µM (active). In the case of `CCOc1ccccc1N1CCN(C/C=C/c2ccc(N(C)C)cc2)CC1` it was “inactive”. Regarding `OCCNCCSc1nc(C2CCCCC2)n(-c2ccccc2Cl)n1`, the IC50 result was “inactive”. As for `COc1cccc(-c2ncc3ccccn23)c1`, the entry is “inactive”. As for `Nc1ccc(N2CCOCC2)c(Cl)c1`, the figure is 51.3 µM (active); as for `COc1cc(/C=N/NC(=O)C2=NNC(=O)C2C)ccc1O` (stereo not drawn), 74.7 µM (active); as for `O=C1CCCC2=C1Sc1ccc(Cl)cc1N2`, 65.6 µM (active).

With `S=c1[nH]nc(-c2cccs2)n1/N=C/c1cccs1`, the IC50 was 59.7 µM (active). On to `COc1cc(/C=C/C(=O)OCC(=O)NC(=O)NC(C)(C)C)ccc1O`, for which the IC50 was 62.6 µM (active). `CCN(CC)CCCNc1nc2ccccc2c2[nH]c3ccc(OC)cc3c12`: the IC50 result was “inactive”. For `Cc1c(N=C2C=C(Br)C(=O)C(Br)=C2)c(=O)n(-c2ccccc2)n1C`, the IC50 is 24.2 µM (active). For the compound `COc1cc(C2NC(=O)C(C#N)=C(S)N2c2ccc(C)cc2)ccc1OC(C)C` (stereo not drawn), the IC50 entry is “inactive”. Consider `CCOC(=O)/C(C#N)=C\c1c(OCC)n(CC)c2ccccc12`, for which the IC50 entry is “inactive”. Turning to `O=C(CNC(=O)c1cccnc1)N/N=C/c1ccc(O)cc1O`, the IC50 was 82 µM (active). With `O=C(N/N=C/c1ccc(O)cc1)Nc1cccc2nsnc12`, the IC50 was 61.4 µM (active). As for `CCOc1ccc(C(=O)NC(=S)Nc2ccc(N3CCCCC3)cc2)cc1[N+](=O)[O-]`, the entry is “inactive”. As to `O=C(CN1CCN(c2ccc(O)cc2)CC1)Nc1ccccc1C(=O)NCCc1ccccc1`, the IC50 was 32.9 µM (active). Take `Cc1cc(C)c2nc(C)cc(N/N=C/c3ccc(O)cc3)c2c1`: the IC50 was 32.9 µM (active). As for `CCOc1cc(/C=N/N2CCN(Cc3ccccc3)CC2)ccc1O`, the concentration for half-maximal inhibition (IC50) was 78.5 µM (active).

Consider `Cc1ccc2c(C)nc(/N=C(\N)NC(=O)N3c4ccccc4Sc4ccccc43)nc2c1`, for which the IC50 entry was “inactive”. On to `O=C(O)c1cc(N2C(=O)C=CC2=O)cc(N2C(=O)C=CC2=O)c1`, for which the IC50 entry was “inactive”.

For `COc1ccc(/C=N/Nc2ccccn2)cc1O`, the IC50 was 81.8 µM (active). Turning to `CC(=O)Nc1ccc(OC(=O)c2cc3ccccc3oc2=O)cc1`, the IC50 entry is “inactive”. `COc1cc(/C=C/C(=O)OCC(=O)Nc2ccc3c(c2)OCO3)ccc1O`: the IC50 was 42.1 µM (active). As to `Cc1ccc(NC(=O)CNCC(c2ccccc2)N(C)C)cc1F` (stereo not drawn), the IC50 result is “inactive”. Take `COc1cc(/C=N/NC(=O)CNc2n[nH]c(=O)[nH]c2=O)ccc1O`: the IC50 is 39.7 µM (active). For the compound `CN(CCCCCCN(C)Cc1ccccc1O)Cc1ccccc1O`, the IC50 result was “inactive”. As to `S=c1[nH]nc(Nc2ccccc2Cl)s1`, the IC50 was 51.9 µM (active).

For `Nc1ccc(OCc2ccco2)cc1`, the 50% inhibitory concentration (IC50) is 58.6 µM (active). `COc1ccc(NCC(O)COc2ccc(C(C)(C)C)cc2)cc1` (stereo not drawn): the IC50 result was “inactive”. For `CNC(=S)Nc1ccc(Nc2ccccc2)cc1`, the IC50 is 71.8 µM (active). As for `COc1cc(/C=N/NC(=O)C(=O)N2CCCC2)ccc1O`, the IC50 is 40.8 µM (active).

Consider `COc1cccc(CN2CCN(Cc3cccc(Oc4ccccc4)c3)CC2)c1OC`, for which the IC50 result was “inactive”. On to `CCOc1cc(/C=N/NC(=O)c2ccccc2-n2cccc2)ccc1O`, for which the half-maximal inhibitory concentration (IC50) was 44.9 µM (active). Take `Cc1cc2[nH]c3c(c[n+](C)c4ccccc34)c2cc1C`: the IC50 result is “inactive”.

In the case of `Cc1ccc(Nc2n[nH]c(=S)s2)cc1`, the IC50 was 50.6 µM (active). For `COc1ccc(NCc2nnc(SCC(=O)Nc3ccccc3OC)o2)cc1`, the IC50 entry was “inactive”. For `Cc1cc(=O)oc2c(O)c(O)ccc12`, the IC50 was 28.8 µM (active). `O=C(CNCC1CCCO1)Nc1ccc(N2CCCCCC2)cc1` (stereo not drawn): the IC50 entry is “inactive”. Take `COc1cc(C2C(=O)c3ccccc3C2=O)ccc1O`: the IC50 is 20.4 µM (active). In the case of `O=c1[nH][nH]cc1C=Nc1ccc(Cl)cc1Cl`, the IC50 entry is “inactive”. On to `O=C(COC(=O)c1c2c(nc3ccccc13)/C(=C/c1ccco1)CC2)NC1CCCC1`, for which the IC50 entry was “inactive”.

As for `COc1cc2c(cc1NCc1ccc3c(c1)OCO3)oc1ccccc12`, the IC50 entry was “inactive”. Turning to `CCN(CC)CCNCC(=O)Nc1ccc(Oc2ccccc2)cc1`, the IC50 entry was “inactive”.

Turning to `C(=N\N1CCOCC1)/c1nc(-c2ccccc2)n2ccccc12`, the IC50 was 25.7 µM (active).

For the compound `COc1cc(CNC2CCCCC2OC)cc(OC)c1` (stereo not drawn), the IC50 entry was “inactive”.

Take `Cc1cc2[nH]c3c4ccccc4nc(C)c3c2cc1C`: the IC50 result was “inactive”. With `COc1nc(N)nc(NC(=O)c2cccs2)c1N=O`, the IC50 entry is “inactive”. Consider `Oc1cccc(Nc2ccccc2)c1`, for which the IC50 is 59.1 µM (active). On to `COc1ccc(CN2CCCN(C)CC2)c(OC)c1C`, for which the IC50 entry is “inactive”. For `CCN(CC)c1ccc(C(=C2C=CC(=[N+](CC)CC)C=C2)c2ccccc2)cc1`, the IC50 entry is “inactive”.

Regarding `COc1cc(/C=C/C(=O)OCC(=O)N2CC3(C)CC2CC(C)(C)C3)ccc1O` (stereo not drawn), the IC50 was 44.7 µM (active).

As to `Cc1cc(NS(=O)(=O)c2ccc(Nc3nc(-c4ccc(O)cc4)cs3)cc2)no1`, the half-inhibitory concentration (IC50) was 30.2 µM (active). Take `COC(=O)C1=C(C)N(CC2CCCO2)C(=O)/C1=C\c1ccc(O)cc1` (stereo not drawn): the IC50 was 24.4 µM (active). `C=CCc1cc(OC)ccc1OCCN1CC(C)OC(C)C1` (stereo not drawn): the IC50 entry is “inactive”.

Regarding `COc1cc2oc(-c3ccc(O)cc3)cc(=O)c2c(OC)c1O`, the IC50 is 21.9 µM (active). In the case of `CCN1CCN(CCCOc2ccccc2-c2ccccc2)CC1` it was “inactive”; in that of `CCCCCC(=O)Nc1cc(S(=O)(=O)O)cc2cc(S(=O)(=O)O)cc(O)c12`, “inactive”; in that of `CCn1nc(C)c(Br)c1C(=O)Sc1ccccc1Cl`, “inactive”.

Take `COc1cc(/C=C/C(=O)OCc2cn3cc(Cl)ccc3n2)ccc1O`: the IC50 was 36.2 µM (active). For `CN(C(=S)NC(=O)C1CC1)c1ccc(O)cc1`, the IC50 entry is “inactive”. For `CCN(CC)c1ccc(/C=N/O)cc1`, the IC50 was 21.6 µM (active). Regarding `CC(=O)Nc1ccc(Oc2nc(-c3ccccn3)nc3ccccc23)cc1`, the half-inhibitory concentration (IC50) was 26.7 µM (active). Consider `Cc1ccc(N2C(N)=C(C#N)C3(C(=O)N(C)c4ccccc43)C3=C2CC(C)(C)CC3=O)cc1Cl` (stereo not drawn), for which the IC50 result was “inactive”. As for `CCCc1cc(=S)n2c([nH]c3ccccc32)c1C#N`, the figure is 57.3 µM (active); as for `COc1ccc2cc(CNCCOCCOCCNCc3ccc4cc(OC)ccc4c3)ccc2c1`, “inactive”.

By IC50 is commonly meant the point on the concentration scale where inhibition reaches its midpoint.
